Experimental data reported in PubChem BioAssay (Tox21).
Results filed as inconclusive are left out. Activity calls are given as the source filed them. The call rests on the fitted dose curve; in most records, active means well fitted curve in the direction sought with a large enough effect in the repeat runs; inconclusive means weak or mixed curves; inactive means no such curve, though single readings can be large; an effect the other way counts as inactive or inconclusive.

Assays:
[1] = biological target: Cytochrome P450 2D6 (Homo sapiens) (UniProt P10635); experiment: Cytochrome P450 Family 2 Subfamily D Member 6 (CYP2D6) small molecule antagonists: luciferase reporter qHTS assay (AID 1671196); further: series mostly up to about 120 µM; nearly all actives have a fitted effect of over 50% in size
Chain of Cytochrome P450 2D6 (Homo sapiens) (P10635 whole entry, looked up): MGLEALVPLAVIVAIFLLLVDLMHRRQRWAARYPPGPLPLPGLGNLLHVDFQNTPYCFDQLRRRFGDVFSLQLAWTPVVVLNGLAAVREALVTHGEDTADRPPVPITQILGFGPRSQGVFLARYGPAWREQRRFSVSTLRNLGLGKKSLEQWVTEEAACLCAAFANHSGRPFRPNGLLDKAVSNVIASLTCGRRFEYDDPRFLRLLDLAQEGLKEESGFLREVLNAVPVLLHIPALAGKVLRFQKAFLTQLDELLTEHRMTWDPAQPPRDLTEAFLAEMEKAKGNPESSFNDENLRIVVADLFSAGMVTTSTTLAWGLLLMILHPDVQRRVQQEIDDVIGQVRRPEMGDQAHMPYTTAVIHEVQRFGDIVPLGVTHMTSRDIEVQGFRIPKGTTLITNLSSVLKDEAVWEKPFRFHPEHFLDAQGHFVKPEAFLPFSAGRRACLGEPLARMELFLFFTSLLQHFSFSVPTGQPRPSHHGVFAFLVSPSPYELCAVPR
Summary of the method: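 Inhibition of CYP2D6 was gauged by loss of luminescence, since light produced tracks the luciferin generated from a proluciferin substrate. A 10 min room-temperature preincubation preceded 1 h NADPH-supported turnover.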

[2] = biological target: Cytochrome P450 2C19 (Homo sapiens) (UniProt P33261); experiment: Cytochrome P450 Family 2 Subfamily C Member 19 (CYP2C19) small molecule antagonists: luciferase reporter qHTS assay (AID 1671197); further: nearly all actives have a fitted effect of over 65% in size; further: potency means the concentration at half of the fitted maximal effect; on activity change, negative = inhibition: series mostly up to about 120 µM
Chain of Cytochrome P450 2C19 (Homo sapiens) (P33261 whole entry, looked up): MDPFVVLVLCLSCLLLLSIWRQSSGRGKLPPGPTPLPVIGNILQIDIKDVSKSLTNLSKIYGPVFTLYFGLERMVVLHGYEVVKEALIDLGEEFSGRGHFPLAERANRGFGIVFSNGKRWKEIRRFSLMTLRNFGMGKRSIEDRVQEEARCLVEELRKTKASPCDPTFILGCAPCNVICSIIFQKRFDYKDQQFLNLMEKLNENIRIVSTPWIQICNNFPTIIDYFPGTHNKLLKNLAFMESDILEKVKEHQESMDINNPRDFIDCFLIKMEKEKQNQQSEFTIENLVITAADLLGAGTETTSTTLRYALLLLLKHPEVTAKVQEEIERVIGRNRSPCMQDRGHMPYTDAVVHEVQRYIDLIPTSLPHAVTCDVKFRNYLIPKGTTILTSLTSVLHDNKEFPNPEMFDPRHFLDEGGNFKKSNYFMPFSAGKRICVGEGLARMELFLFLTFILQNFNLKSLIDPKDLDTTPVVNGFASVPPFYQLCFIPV
Summary of the method: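 Compounds were tested on CYP2C19 activity via proluciferin conversion to luciferin. The 37C, 1 h reaction followed NADPH addition; detection reagent stopped it.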

[3] = biological target: Cytochrome P450 2C9 (Homo sapiens) (UniProt P11712); experiment: Cytochrome P450 Family 2 Subfamily C Member 9 (CYP2C9) small molecule antagonists: luciferase reporter qHTS assay (AID 1671198); further: nearly all actives have a fitted effect of over 50% in size; further: potency means the concentration at half of the fitted maximal effect; on activity change, negative = inhibition: series mostly up to about 120 µM
Chain of Cytochrome P450 2C9 (Homo sapiens) (P11712 whole entry, looked up): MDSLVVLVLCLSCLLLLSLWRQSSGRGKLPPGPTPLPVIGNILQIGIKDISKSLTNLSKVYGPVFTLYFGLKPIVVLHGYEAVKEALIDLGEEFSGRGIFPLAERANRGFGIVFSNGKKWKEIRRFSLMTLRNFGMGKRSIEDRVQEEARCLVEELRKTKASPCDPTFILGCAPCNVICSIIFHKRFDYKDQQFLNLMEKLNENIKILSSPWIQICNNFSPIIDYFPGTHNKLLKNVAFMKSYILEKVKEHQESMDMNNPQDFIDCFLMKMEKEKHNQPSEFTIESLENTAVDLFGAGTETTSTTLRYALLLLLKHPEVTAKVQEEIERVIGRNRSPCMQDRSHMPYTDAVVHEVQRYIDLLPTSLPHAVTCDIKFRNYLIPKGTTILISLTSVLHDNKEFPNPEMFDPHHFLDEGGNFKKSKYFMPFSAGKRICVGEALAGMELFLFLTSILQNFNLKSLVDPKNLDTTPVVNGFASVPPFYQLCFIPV
Summary of the method: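 CYP2C9 activity was measured with a P450-Glo proluciferin substrate. Enzyme–substrate mix was held with compound for 10 min at room temperature, then NADPH regeneration solution was added for 1 h at 37C. Luciferin product was read as luminescence.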

[4] = biological target: Cytochrome P450 1A2 (Homo sapiens) (UniProt P05177); experiment: Cytochrome P450 Family 1 Subfamily A Member 2 (CYP1A2) small molecule antagonists: luciferase reporter qHTS assay (AID 1671199); further: nearly all actives have a fitted effect of over 50% in size; further: potency means the concentration at half of the fitted maximal effect; on activity change, negative = inhibition: series mostly up to about 120 µM
Chain of Cytochrome P450 1A2 (Homo sapiens) (P05177 whole entry, looked up): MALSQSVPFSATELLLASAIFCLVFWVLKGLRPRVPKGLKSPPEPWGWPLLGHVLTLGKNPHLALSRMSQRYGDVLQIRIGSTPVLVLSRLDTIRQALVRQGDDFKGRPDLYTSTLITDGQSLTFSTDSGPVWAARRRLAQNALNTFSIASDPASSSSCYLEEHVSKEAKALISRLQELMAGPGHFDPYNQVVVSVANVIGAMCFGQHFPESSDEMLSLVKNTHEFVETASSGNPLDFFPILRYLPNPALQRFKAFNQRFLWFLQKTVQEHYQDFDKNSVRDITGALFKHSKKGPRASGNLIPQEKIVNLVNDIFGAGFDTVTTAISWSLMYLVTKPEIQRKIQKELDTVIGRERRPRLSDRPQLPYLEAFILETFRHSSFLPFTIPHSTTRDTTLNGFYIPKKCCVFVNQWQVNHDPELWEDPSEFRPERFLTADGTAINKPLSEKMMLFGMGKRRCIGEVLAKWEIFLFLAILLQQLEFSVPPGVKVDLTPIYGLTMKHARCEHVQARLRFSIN
Summary of the method: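 Signal from luciferin formed by CYP1A2 from a proluciferin substrate is read as luminescence, expressed in relative luminescence units. Compounds sit with enzyme 10 min, NADPH-driven reaction runs 1 h, all at room temperature.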

[5] = biological target: Voltage-gated inwardly rectifying potassium channel KCNH2 (Homo sapiens) (UniProt Q12809); experiment: Human Ether-a-go-go-Related Gene (hERG) channel small molecule antagonists: fluorescence cell-based qHTS assay (AID 1671200);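 further: hERG-expressing U2OS cells given a thallium stimulus after FluxOR II dye loading; series mostly up to about 77 µM; nearly all actives have a fitted effect of over 50% in size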
Chain of Voltage-gated inwardly rectifying potassium channel KCNH2 (Homo sapiens) (Q12809 whole entry, looked up): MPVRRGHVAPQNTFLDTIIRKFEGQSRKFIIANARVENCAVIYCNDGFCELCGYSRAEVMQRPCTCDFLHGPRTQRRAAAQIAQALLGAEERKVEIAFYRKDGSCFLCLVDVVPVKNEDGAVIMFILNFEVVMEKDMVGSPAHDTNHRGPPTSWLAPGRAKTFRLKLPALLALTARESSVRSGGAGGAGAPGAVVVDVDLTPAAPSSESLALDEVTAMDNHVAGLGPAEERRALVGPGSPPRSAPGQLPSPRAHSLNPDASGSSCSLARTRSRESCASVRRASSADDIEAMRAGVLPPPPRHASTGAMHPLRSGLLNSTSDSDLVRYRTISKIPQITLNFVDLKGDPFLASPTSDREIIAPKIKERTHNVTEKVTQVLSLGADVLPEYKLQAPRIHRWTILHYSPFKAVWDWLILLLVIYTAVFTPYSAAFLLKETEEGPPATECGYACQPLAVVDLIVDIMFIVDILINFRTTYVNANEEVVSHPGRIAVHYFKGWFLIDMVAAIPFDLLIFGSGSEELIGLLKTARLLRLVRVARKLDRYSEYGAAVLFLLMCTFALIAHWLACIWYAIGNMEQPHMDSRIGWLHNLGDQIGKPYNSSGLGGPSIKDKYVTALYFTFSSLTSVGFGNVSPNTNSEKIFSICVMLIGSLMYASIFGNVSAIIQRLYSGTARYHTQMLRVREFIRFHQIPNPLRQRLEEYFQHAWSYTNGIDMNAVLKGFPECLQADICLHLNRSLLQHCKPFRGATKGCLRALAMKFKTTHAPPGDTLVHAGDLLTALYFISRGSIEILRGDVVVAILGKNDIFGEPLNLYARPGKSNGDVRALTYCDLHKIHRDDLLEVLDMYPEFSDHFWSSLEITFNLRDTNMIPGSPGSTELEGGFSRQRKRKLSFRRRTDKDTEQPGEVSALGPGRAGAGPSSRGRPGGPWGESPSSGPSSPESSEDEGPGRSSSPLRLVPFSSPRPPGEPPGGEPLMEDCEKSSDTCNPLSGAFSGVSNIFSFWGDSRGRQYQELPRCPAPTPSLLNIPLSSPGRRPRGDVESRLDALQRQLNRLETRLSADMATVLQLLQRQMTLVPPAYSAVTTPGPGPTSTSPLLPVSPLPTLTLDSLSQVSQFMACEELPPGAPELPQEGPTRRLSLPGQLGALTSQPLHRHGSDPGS
Summary of the method: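 In this thallium-flux screen, overnight-cultured U2OS cells bearing the channel are dye-loaded in darkness for an hour, rested 10 min at room temperature, and then monitored kinetically at 480/540 nm for two minutes post-stimulus.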

[6] = biological target: Cytochrome P450 3A4 (Homo sapiens) (UniProt P08684); experiment: Cytochrome P450 Family 3 Subfamily A Member 4 (CYP3A4) small molecule antagonists: luciferase reporter qHTS assay (AID 1671201)
Chain of Cytochrome P450 3A4 (Homo sapiens) (P08684 whole entry, looked up): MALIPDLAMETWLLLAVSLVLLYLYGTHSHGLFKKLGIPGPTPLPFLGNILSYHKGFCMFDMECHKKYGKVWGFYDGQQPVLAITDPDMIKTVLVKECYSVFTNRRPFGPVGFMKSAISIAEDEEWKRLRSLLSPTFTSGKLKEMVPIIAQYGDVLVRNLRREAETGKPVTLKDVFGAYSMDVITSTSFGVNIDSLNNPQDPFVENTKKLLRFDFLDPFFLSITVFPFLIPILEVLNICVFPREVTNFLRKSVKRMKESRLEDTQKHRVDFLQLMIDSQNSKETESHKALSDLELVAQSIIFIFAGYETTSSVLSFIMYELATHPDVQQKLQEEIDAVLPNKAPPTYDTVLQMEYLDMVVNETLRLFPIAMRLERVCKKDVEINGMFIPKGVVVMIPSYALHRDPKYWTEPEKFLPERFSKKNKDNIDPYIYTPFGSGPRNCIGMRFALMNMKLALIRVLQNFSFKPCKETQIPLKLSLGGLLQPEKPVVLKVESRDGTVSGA
Summary of the method: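 CYP3A4 activity was followed with a P450-Glo proluciferin substrate. Test compounds in DMSO were preincubated 10 min; NADPH regeneration then ran 1 h, and light output was read 20 min after detection reagent.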
On the % scale 0 is the no-effect control and ±100 the full control effect.

SCCSCCS
inactive: Potency [1] | Potency [2] | Potency [3] | Potency [4] | Potency [5] | Potency [6]

CCC(C)(C)C1CCC(=O)CC1
inactive: Potency [1] | Potency [2] | Potency [3] | Potency [4] | Potency [5] | Potency [6]

CCCCOC(=O)C(C)OC(=O)CCC (centres undefined)
inactive: Potency [1] | Potency [2] | Potency [3] | Potency [4] | Potency [5] | Potency [6]

CCCCCCCCCCCCCCCCCCN(C)C
inactive: Potency [1] | Potency [2] | Potency [3] | Potency [4] | Potency [5] | Potency [6]

CCCCC(=O)N(C)C
inactive: Potency [1] | Potency [2] | Potency [3] | Potency [4] | Potency [5] | Potency [6]

O=C(O)Cc1cccc(-c2cc(CCCCCCc3ccc(O[C@H]4O[C@H](CO)[C@@H](O)[C@H](O)[C@@H]4O)c(-c4cccc(CC(=O)O)c4)c3)ccc2O[C@H]2O[C@H](CO)[C@@H](O)[C@H](O)[C@@H]2O)c1
inactive: activity change, negative = inhibition [1] 0.276% [at 0.435 µM] | activity change, negative = inhibition [2] 11.7% [at 0.435 µM] | activity change, negative = inhibition [3] 0.681% [at 0.435 µM] | activity change, negative = inhibition [4] -0.131% [at 0.435 µM] | activity change, negative = inhibition [5] -0.102% [at 0.29 µM] | activity change, negative = inhibition [6] 0.205% [at 0.435 µM]

CCCCCCCC/C=C\CCCCCCCC(=O)OC[C@@H](O)[C@H]1OC[C@H](O)[C@H]1O
inactive: Potency [1] | Potency [2] | Potency [4] | Potency [5] | Potency [6]
active: Potency [3] 31.7 µM

CC(=O)OC(C)c1ccccc1 (centres undefined)
inactive: Potency [1] | Potency [2] | Potency [3] | Potency [4] | Potency [5] | Potency [6]

FC(F)(F)/C(=N\OCC1OCCO1)c1ccc(Cl)cc1
inactive: Potency [1] | Potency [5] | Potency [6]
active: Potency [2] 1.59 µM | Potency [3] 31.7 µM | Potency [4] 2.24 µM
